# Values without a mark were called inactive.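 The calls were made as follows, unless noted: active = at least 20% inhibition of 6-phosphogluconate dehydrogenase activity; inactive = the rest.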
# Tested on: Hepatitis C virus NS3 helicase
# Experiment: blockers of NS3h binding to ssDNA – biochemical, fluorescence polarization, LOPAC1280 library, primary screen (AID 687035; in the data active = inhibition above about 37%)
# Conditions: Purified HCV NS3 helicase, Cy5-dT15 ssDNA binding fluorescence polarization; stronger effect = higher value; concentration not given here
row,SMILES,inhibition [%]
1,O=C(O)C1=CCCNC1,-3
2,CN[C@H](CC(C)C)C(=O)N[C@H]1C(=O)N[C@@H](CC(N)=O)C(=O)N[C@H]2C(=O)N[C@H]3C(=O)N[C@H](C(=O)N[C@H](C(=O)O)c4cc(O)cc(O)c4-c4cc3ccc4O)[C@H](O)c3ccc(c(Cl)c3)Oc3cc2cc(c3O[C@@H]2O[C@H](CO)[C@@H](O)[C@H](O)[C@H]2O[C@H]2C[C@](C)(N)[C@H](O)[C@H](C)O2)Oc2ccc(cc2Cl)[C@H]1O,-5
3,COc1cccc(OC)c1OCCNCC1COc2ccccc2O1 (stereo not drawn),-1
4,CC(C)C[C@H]1C(=O)N2CCC[C@H]2[C@]2(O)O[C@](NC(=O)[C@@H]3C=C4c5cccc6[nH]c(Br)c(c56)C[C@H]4N(C)C3)(C(C)C)C(=O)N12,2
5,O=C(O)C1=CCNCC1,-3
6,CC(=O)[C@H]1CC[C@H]2[C@@H]3CCC4=CC(=O)CC[C@]4(C)[C@H]3CC[C@]12C,-4
7,CCCn1c(=O)c2[nH]c(C3CCCC3)nc2n(CCC)c1=O,0
8,COc1cc(NS(C)(=O)=O)ccc1Nc1c2ccccc2nc2ccccc12,-8
9,O=C(O)c1cc(=O)c2ccccc2[nH]1,-6

# Tested on: not listed separately
# Experiment: compounds altering Cy5-DNA-NS3h complex signal – biochemical, LOPAC1280, artefact control for HCV NS3 helicase inhibitor project (AID 687037; call rule not given here)
# Conditions: Cy5-DNA-NS3h complex fluorescence interference counterscreen
row,SMILES,fluorescence ratio (interference)
1,O=C(O)C1=CCCNC1,1
2,CN[C@H](CC(C)C)C(=O)N[C@H]1C(=O)N[C@@H](CC(N)=O)C(=O)N[C@H]2C(=O)N[C@H]3C(=O)N[C@H](C(=O)N[C@H](C(=O)O)c4cc(O)cc(O)c4-c4cc3ccc4O)[C@H](O)c3ccc(c(Cl)c3)Oc3cc2cc(c3O[C@@H]2O[C@H](CO)[C@@H](O)[C@H](O)[C@H]2O[C@H]2C[C@](C)(N)[C@H](O)[C@H](C)O2)Oc2ccc(cc2Cl)[C@H]1O,1
3,COc1cccc(OC)c1OCCNCC1COc2ccccc2O1 (stereo not drawn),1
4,CC(C)C[C@H]1C(=O)N2CCC[C@H]2[C@]2(O)O[C@](NC(=O)[C@@H]3C=C4c5cccc6[nH]c(Br)c(c56)C[C@H]4N(C)C3)(C(C)C)C(=O)N12,0.9
5,O=C(O)C1=CCNCC1,1
6,CC(=O)[C@H]1CC[C@H]2[C@@H]3CCC4=CC(=O)CC[C@]4(C)[C@H]3CC[C@]12C,0.9
7,CCCn1c(=O)c2[nH]c(C3CCCC3)nc2n(CCC)c1=O,1
8,COc1cc(NS(C)(=O)=O)ccc1Nc1c2ccccc2nc2ccccc12,0.9
9,O=C(O)c1cc(=O)c2ccccc2[nH]1,1

# Molecular target: 6-phosphogluconate dehydrogenase, decarboxylating (Homo sapiens) (UniProt P52209)
# Sequence (P52209 whole entry, looked up): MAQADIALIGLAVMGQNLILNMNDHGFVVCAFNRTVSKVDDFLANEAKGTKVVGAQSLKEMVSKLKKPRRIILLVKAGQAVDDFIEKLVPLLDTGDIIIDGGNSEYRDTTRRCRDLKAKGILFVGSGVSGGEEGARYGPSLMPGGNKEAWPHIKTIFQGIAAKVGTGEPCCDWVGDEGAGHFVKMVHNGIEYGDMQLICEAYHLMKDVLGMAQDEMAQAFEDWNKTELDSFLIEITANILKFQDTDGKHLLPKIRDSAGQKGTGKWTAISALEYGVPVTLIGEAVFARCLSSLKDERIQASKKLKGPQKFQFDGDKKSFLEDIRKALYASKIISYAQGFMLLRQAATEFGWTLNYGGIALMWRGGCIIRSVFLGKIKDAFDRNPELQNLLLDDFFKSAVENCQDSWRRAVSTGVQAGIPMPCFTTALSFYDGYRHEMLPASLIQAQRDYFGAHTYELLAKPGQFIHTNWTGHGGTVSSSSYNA
# Experiment: inhibition of human phosphogluconate dehydrogenase – biochemical, recombinant enzyme, NADPH absorbance, primary screen (AID 1159550)
# Conditions: recombinant 6PGD, NADPH absorbance 341 nm; at 10 µM; stronger effect = higher value
row,SMILES,inhibition [%]
1,COc1c(O)cc2c(c1O)[C@@H]1O[C@H](CO)[C@@H](O)[C@H](O)[C@H]1OC2=O,2.56
2,CCC(=O)NCC[C@@H]1CCc2ccc3c(c21)CCO3,11.8
3,C=C1CC[C@@H]2[C@](C)(CO)[C@H](O)CC[C@@]2(C)[C@@H]1C/C=C1/C(=O)OC[C@H]1O,-4.69
4,C[C@@H]1[C@H](O)[C@@H](C)/C=C/C=C/C=C/C=C/C=C/C=C/C=C/[C@H](O[C@@H]2O[C@H](C)[C@@H](O)[C@H](N)[C@@H]2O)C[C@@H]2O[C@](O)(C[C@@H](O)C[C@@H](O)[C@H](O)CC[C@@H](O)C[C@@H](O)CC(=O)O[C@H]1C)C[C@H](O)[C@H]2C(=O)O,-10.9
5,CC(C)(S)[C@@H](N)C(=O)O,5.83
6,O=C(O)C1=CCCNC1,-3.98
7,CC1(C)[C@@H](O)CC[C@]2(C)[C@H]3C(=O)C=C4[C@@H]5C[C@@](C)(C(=O)O)CC[C@]5(C)CC[C@@]4(C)[C@]3(C)CC[C@@H]12,6.1
8,CN[C@H](CC(C)C)C(=O)N[C@H]1C(=O)N[C@@H](CC(N)=O)C(=O)N[C@H]2C(=O)N[C@H]3C(=O)N[C@H](C(=O)N[C@H](C(=O)O)c4cc(O)cc(O)c4-c4cc3ccc4O)[C@H](O)c3ccc(c(Cl)c3)Oc3cc2cc(c3O[C@@H]2O[C@H](CO)[C@@H](O)[C@H](O)[C@H]2O[C@H]2C[C@](C)(N)[C@H](O)[C@H](C)O2)Oc2ccc(cc2Cl)[C@H]1O,3.51
9,CC[C@@]1(O)C[C@H](O[C@H]2C[C@H](N(C)C)[C@H](O[C@H]3C[C@H](O)[C@H](O[C@H]4CCC(=O)[C@H](C)O4)[C@H](C)O3)[C@H](C)O2)c2c(cc3c(c2O)C(=O)c2c(O)cccc2C3=O)[C@H]1C(=O)OC,13.5
10,COc1cc([C@@H]2c3cc4c(cc3[C@@H](O[C@@H]3O[C@@H]5CO[C@@H](c6cccs6)O[C@H]5[C@H](O)[C@H]3O)[C@H]3COC(=O)[C@H]23)OCO4)cc(OC)c1O,-2.92
11,C[C@H]1O[C@@H](O[C@H]2[C@@H](O)C[C@H](O[C@H]3[C@@H](O)C[C@H](O[C@H]4CC[C@@]5(C)[C@H](CC[C@@H]6[C@@H]5C[C@@H](O)[C@]5(C)[C@@H](C7=CC(=O)OC7)CC[C@]65O)C4)O[C@@H]3C)O[C@@H]2C)C[C@H](O)[C@@H]1O,-1.7
12,CCC[C@@H]1C[C@@H](C(=O)N[C@@H]([C@H]2O[C@H](SC)[C@H](O)[C@@H](O)[C@H]2O)[C@H](C)Cl)N(C)C1,8.56
13,C[C@H]1C[C@H]2[C@@H]3CCC4=CC(=O)C=C[C@]4(C)[C@@]3(F)[C@@H](O)C[C@]2(C)[C@@]1(O)C(=O)CO,-0.85
14,COc1cccc(OC)c1OCCNCC1COc2ccccc2O1 (stereo not drawn),18.8
15,CC(C)(O)CC[C@@H](O)[C@](C)(O)[C@H]1CC[C@@]2(O)C3=CC(=O)[C@@H]4C[C@@H](O)[C@@H](O)C[C@]4(C)[C@H]3CC[C@]12C,8
16,O=C(O)c1cc(=O)c2ccc(Cl)cc2[nH]1,15.5
17,C=C(C)[C@@H]1CC[C@]2(C(=O)O)CC[C@]3(C)[C@H](CC[C@@H]4[C@@]5(C)CC[C@H](O)C(C)(C)[C@@H]5CC[C@]43C)[C@@H]12,0.445
18,COc1cc2c(c(OC)c1OC)-c1ccc(OC)c(=O)cc1C(NC(C)=O)CC2 (stereo not drawn),-26.1
19,CC(C)C[C@H]1C(=O)N2CCC[C@H]2[C@]2(O)O[C@](NC(=O)[C@@H]3C=C4c5cccc6[nH]c(Br)c(c56)C[C@H]4N(C)C3)(C(C)C)C(=O)N12,-9.44
20,O=C(/C=C/c1ccc(O)c(O)c1)O[C@H](Cc1ccc(O)c(O)c1)C(=O)O,-3.01

row,SMILES,inhibition [%]
1,COc1cc([C@@H]2c3cc4c(cc3[C@H](O)[C@H]3COC(=O)[C@@H]23)OCO4)cc(OC)c1OC,1.7
2,O=C(O)C1=CCNCC1,13
3,COc1ccc(CCC(=O)c2c(O)cc(O[C@@H]3O[C@H](CO)[C@@H](O)[C@H](O)[C@H]3O[C@@H]3O[C@@H](C)[C@H](O)[C@@H](O)[C@H]3O)cc2O)cc1O,-14.9
4,Nc1ccn([C@@H]2O[C@H](CO)[C@@H](O)[C@H]2O)c(=O)n1,-4.47
5,C[C@@]12C[C@@]3(O)O[C@@H](O1)[C@]1(COC(=O)c4ccccc4)[C@H]3C[C@@]12O[C@@H]1O[C@H](CO)[C@@H](O)[C@H](O)[C@H]1O,-7.19
6,CC(=O)[C@H]1CC[C@H]2[C@@H]3CCC4=CC(=O)CC[C@]4(C)[C@H]3CC[C@]12C,14.1
7,COC1=C(OC)C(=O)C(C/C=C(\C)CC/C=C(\C)CC/C=C(\C)CC/C=C(\C)CC/C=C(\C)CC/C=C(\C)CC/C=C(\C)CC/C=C(\C)CC/C=C(\C)CCC=C(C)C)=C(C)C1=O,-47.9
8,O=C(O)Cc1nn(Cc2ccc(Br)cc2F)c(=O)c2ccccc12,11.5
9,CCC[C@@H]1C[C@@H](C(=O)N[C@@H]([C@H]2O[C@H](SC)[C@H](O)[C@@H](O)[C@H]2O)[C@@H](C)O)N(C)C1,-15.1
10,COc1ccc([C@@H]2CC(=O)c3c(O)cc(O[C@@H]4O[C@H](CO[C@@H]5O[C@@H](C)[C@H](O)[C@@H](O)[C@H]5O)[C@@H](O)[C@H](O)[C@H]4O)cc3O2)cc1O,1.33
11,COc1ccc(-c2cc(=O)c3c(O)cc(O[C@@H]4O[C@H](CO[C@@H]5O[C@@H](C)[C@H](O)[C@@H](O)[C@H]5O)[C@@H](O)[C@H](O)[C@H]4O)cc3o2)cc1O,7.55
12,O=C1c2c(O)cccc2[C@H]([C@@H]2O[C@H](CO)[C@@H](O)[C@H](O)[C@H]2O)c2cc(CO)cc(O)c21,-1.53
13,CCCn1c(=O)c2[nH]c(C3CCCC3)nc2n(CCC)c1=O,11.4
14,N=c1ccn2c(n1)O[C@H]1[C@H](O)[C@@H](CO)O[C@H]12,-4.99
15,COc1cc(NS(C)(=O)=O)ccc1Nc1c2ccccc2nc2ccccc12,-14.7
16,C=C1C(=O)O[C@H]2[C@H]1CC/C(C)=C/CC[C@@]1(C)O[C@@H]21,4.61
17,CC1(C)[C@@H](O[C@H]2O[C@H](C(=O)O)[C@@H](O)[C@H](O)[C@H]2O[C@@H]2O[C@H](C(=O)O)[C@@H](O)[C@H](O)[C@H]2O)CC[C@]2(C)[C@H]3C(=O)C=C4[C@@H]5C[C@@](C)(C(=O)O)CC[C@]5(C)CC[C@@]4(C)[C@]3(C)CC[C@@H]12,11
18,O=C(O)c1cc(=O)c2ccccc2[nH]1,9.19
19,O=C(O)c1c2ccccc2cc2ccccc12,-1.37
20,C[C@H](CCC(=O)O)[C@H]1CC[C@H]2[C@@H]3[C@H](O)C[C@@H]4C[C@H](O)CC[C@]4(C)[C@H]3CC[C@]12C,-1.04

# Reference: PubChem BioAssay
